Assay outcomes deposited in PubChem BioAssay by National Center for Advancing Translational Sciences (NCATS).
A selection: hits, their analogues and other compounds. The true share with any hit is near 2.8%.
Pol kappa inh: inhibitors of human DNA polymerase kappa; Potency, µM (doses to about 107 µM), for inactives: at the highest dose activity, negative = inhibition, hits mostly inhibitors; Q9UBT6; 400,000 compounds, 0.53% hits; purified Pol kappa, fluorescent DNA synthesis assay, 10 min; also: potency is read from the fitted curve at half-maximal effect; % is scaled to controls: 0 for no effect and ±100 for the full control effect
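First, compounds were pin-transferred onto 10 nM Pol kappa. After 15 min at room temperature, substrate was added to 50 nM final. Fluorescence was then measured kinetically at 0 and 10 min.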
POLI inh: inhibitors of human DNA polymerase iota; AID 588590; 390,000 compounds, 1% hits; Pol iota fluorescent replication assay, 10 min; Potency, µM (series often up to 115 µM), for inactives: at the highest dose activity, negative = inhibition, most hits filed as inhibitors; Q9UNA4; also: potency is read from the fitted curve at half-maximal effect
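Pol iota at 10 nM preincubated 15 min with compounds at room temperature; reaction started with fluorescent substrate, 50 nM final. Fluorescence read kinetically at 0 and 10 min; buffer-only wells as negative control.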
POLH inh: blocks human DNA polymerase eta activity. recombinant Pol eta, fluorescent DNA replication assay. AID 588591. 390,000 compounds, 1.2% hits. Potency, µM (series often up to 114 µM), without a hit: at the highest dose activity change, negative = inhibition, most hits filed as inhibitors; also: potency is read from the fitted curve at half-maximal effect; % is scaled to controls: 0 for no effect and ±100 for the full control effect
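Pol eta at 10 nM preincubated with compounds 15 min at room temperature; reaction started with fluorescent substrate (50 nM final) and read kinetically at 0 and 10 min.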
WRN inhibitor: WRN helicase (human) inhibition. Q14191. Potency, µM (doses to about 114 µM), inactives show at the top dose activity change, negative = inhibition, actives largely listed as inhibitors. WRN helicase unwinding, fluorescent forked duplex, kinetic. 360,000 compounds, 0.46% hits. AID 651768; also: potency is read from the fitted curve at half-maximal effect; % is scaled to controls: 0 for no effect and ±100 for the full control effect; nearly all actives have a fitted effect of over 55% in size
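Enzyme (20 nM final) and test compound sit together 15 min at room temperature before substrate addition. Substrate is a single-forked duplex oligonucleotide (100 nM) labelled with fluorophore and quencher, with 2 mM ATP; helicase unwinding raises red fluorescence, read kinetically.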
PI5P4Ka inh: blocks human PI5P4K alpha kinase activity; P48426; max response, %; PI5P4Kalpha enzyme, ADP-Glo luminescence, 60 min; stronger effect = lower value; 330,000 compounds, 1.2% hits; active = max response of -50% or lower; inconclusive = between -30% and -50%; inactive = -30% or higher; also: value at the top dose of about 77 µM; % is scaled to controls: 0 for no effect and ±100 for the full control effect
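Luminescence from ADP-Glo served as readout of PI5P4Kalpha activity in a qHTS format. Reaction: enzyme, substrate, compound, ATP at 5 microM final, 60 min at RT.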
Pol beta inh: inhibitors of human DNA polymerase beta | Pol beta primer extension/strand displacement, fluorescence kinetic | Potency, µM (highest dose often 114 µM), for inactives: at the highest dose activity change, negative = inhibition, actives largely listed as inhibitors | 340,000 compounds, 1.3% hits; also: potency is read from the fitted curve at half-maximal effect; % is scaled to controls: 0 for no effect and ±100 for the full control effect
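Human Pol beta at 10 nM; strand-displacement substrate 50 nM final. Compound exposure 15 min at room temperature before start, reaction 10 min at room temperature.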
ADP-Glo counter: interferes with ADP-Glo detection without enzyme present; 1,100 tested, under 10 active; ADP-Glo detection counter-screen, luciferase luminescence, no enzyme; shares compounds with PI5P4Ka inh; Potency, µM (titrated, usually from 76.9 µM), for the others: at the highest dose activity change, negative = inhibition, hits mostly inhibitors
* hit, by the source's call; ? = inconclusive; / = no result given; [ ] = another dose, or the depositor's remark. Unless noted, calls follow the shape of the dose curve; as a rule, active = well fitted curve in the direction sought with a large enough effect; inconclusive = small, poorly fitted or top-dose-only effect, or another doubt; inactive = no such curve, though single readings can be large; an effect the other way counts as inactive or inconclusive.

SMILES	Pol kappa inh	POLI inh	POLH inh	WRN inhibitor	PI5P4Ka inh	Pol beta inh	ADP-Glo counter
c1ccc(-c2cc3nc(NCc4cccs4)nc(NCc4ccc5occc5c4)c3s2)cc1	/	/	/	-2.8%	/	/	-6.9%
CCC1=NN2C(=N)/C(=C\c3cccn3-c3ccc(OC)cc3)C(=O)N=C2S1	-9.6%	?	-19.1%	-3.2%	-2.0	0.4%	/
CC1=C(C(=O)OCCC(C)C)C(c2ccc3c(c2)OCO3)NC(=O)N1 (stereo not drawn)	2.5%	45.2%	-19.0%	0.6%	1.8	-1.3%	/
CC1(C)Cc2cccc(OCC(=O)NCCOc3ccccc3)c2O1	0.0%	81.5%	-19.7%	-6.1%	-50.7*	33.6%	-7.9%
COc1ccc(NC(=O)CSc2nc(-c3ccco3)cc(C(F)(F)F)n2)cc1Cl	-17.2%	4.7%	2.4%	/	/	28.6%	/
CC(=O)Nc1ccc(NC(=O)CSc2ccc(-c3cccs3)nn2)cc1	-5.3%	-25.9%	-3.2%	-7.8%	-12.5	-12.9%	/
Clc1nc(NCc2ccco2)c2ccccc2n1	0.0%	-95.3%	/	/	/	/	/
CCOc1cc(CNc2ccc(N3CCCCC3)cc2)cc(Br)c1OCC(=O)NC(C)(C)C	-13.3%	9.6%	-18.3%	0.1%	0.9	0.6%	/
O=C(N[C@@H](Cc1ccccc1)C(=O)OCc1ccccc1)c1nc[nH]c1C(=O)NC(c1ccccc1)c1ccccc1	-6.6%	-10.0%	-6.0%	-12.7%	7.2	-19.8%	-1.8%
O=C(Nc1ccc(-c2nc3ncccc3o2)cc1)c1ccco1	?	?	?	-21.0%[57.1 µM]	-53.0*	35.5µM*	4.9%
C[C@@H]1C=C(C(=O)NCc2nc3ccccc3[nH]2)O[C@H](OCCCCO)C1	-13.8%	-16.7%	-0.8%	2.4%	-27.2	/	-2.7%
COc1ccc(C(=O)c2sc(Nc3ccccc3F)nc2N)cc1	-6.4%	-0.4%	-22.5%	-2.8%	-80.9*	8.3%	-0.7%
Cc1ccc(N(C)S(=O)(=O)c2nnc(NC(=O)C3CCCCC3)s2)cc1	-7.8%	-5.6%	-23.3%	/	/	2.6%	/
Cc1ccc2nc(NC(=O)C3CCN(S(=O)(=O)c4cc([N+](=O)[O-])ccc4Cl)CC3)sc2c1	?	44.7µM*	?	?	-52.5*	14.1µM*	1.9%
COC(=O)CSc1nc(C)cc(C)n1	-12.3%	44.5%	0.9%	?	-67.3*	-10.8%	-6.9%
Cc1nc(-c2cccc(C(F)(F)F)c2)sc1C(=O)O	-4.3%	83.9%	-10.0%	-25.8%[57.1 µM]	-50.1*	43.3%	1.8%
CC(C)C(=O)Nc1nnc(CCc2ccccc2)s1	-19.9%	-2.1%	-6.0%	0.8%	-50.5*	0.7%	-2.7%
CCc1nn(C(CC)C(=O)NCC(C)c2ccccc2)c(=O)c2cc3occc3n12 (stereo not drawn)	0.6%	28.8%	-20.9%	1.8%	-2.7	2.2%	/
CC(C)c1nn2c(=O)cc(COC(=O)c3ccc(NC(=O)COc4ccccc4)cc3)nc2s1	-6.4%[60.1 µM]	32.0%	-17.1%	/	/	7.5%	/
Cc1cnc(NC(=O)c2sc(Nc3ccccc3)nc2N)o1	-7.0%	-7.7%	-7.2%	-3.9%	-55.3*	7.2%	0.1%
CN=C1S/C(=C\c2ccc(O)c(OC)c2)C(=O)N1C	-12.8%	181.8%	-26.5%	-27.7%	5.7	/	/
CC(=O)Nc1cc(NC(C)=O)cc(C(=O)N2CCCC3CCCCC32)c1 (stereo not drawn)	79.4µM*	14.1µM*	22.4µM*	?	-65.2*	?	0.3%
CC(C)(C)c1ccc(NC(=O)C2=CC=CN3CCS(=O)(=O)N=C23)cc1	5.9%	6.7%	-1.6%	-10.5%	4.5	/	3.2%
COc1cc(OC)cc(C(=O)Nc2nc3ccc(S(C)(=O)=O)cc3s2)c1	-4.2%	5.8%	-13.0%	?	-74.0*	14.9%	-16.5%
Nc1cc([N+](=O)[O-])ccc1OCc1ccccc1	-3.4%	5.0%	-8.8%	-5.2%	-2.1	/	/
Oc1ccc(CNc2ccccc2F)c2cccnc12	2.5%	4.0%	-14.9%	1.0%	?	5.3%	-8.9%
CCOc1ccc(-n2c(C)cc(C(=O)CCl)c2C)cc1	-7.6%	33.4%	?	10.7%	-4.8	-21.0%	/
